Source: PubChem BioAssay (National Center for Advancing Translational Sciences (NCATS))
G9a block = G9a (human) methyltransferase inhibition | actives 8.8% (n = 350,000) | AID 504332 | G9a H3K9 monomethylation, AlphaScreen, 2 h | Potency, µM (series often up to 102 µM), without a hit: at the highest dose activity, negative = inhibition, hits mostly inhibitors; further: on the % scale 0 is the no-effect control and ±100 the full control effect; nearly all actives have a fitted effect of over 75% in size
Target sequence (Q96KQ7 913-1193 limits assumed): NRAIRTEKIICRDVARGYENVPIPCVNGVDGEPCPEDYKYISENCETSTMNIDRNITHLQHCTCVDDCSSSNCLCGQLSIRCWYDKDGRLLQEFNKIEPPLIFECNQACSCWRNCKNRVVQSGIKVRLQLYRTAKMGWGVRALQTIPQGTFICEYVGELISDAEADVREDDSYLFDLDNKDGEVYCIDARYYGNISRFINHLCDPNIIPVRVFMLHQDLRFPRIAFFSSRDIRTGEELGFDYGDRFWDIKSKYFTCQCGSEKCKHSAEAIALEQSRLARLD
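AlphaScreen read-out: biotin-H3K9 peptide (500 nM) methylation by 20 nM enzyme with 20 uM SAM, 2 h at room temperature after 15 min compound preincubation; anti-monomethyl H3K9 antibody plus donor/acceptor beads, 10 min dark.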
HP1b chromo inh = blocks HP1-beta chromodomain binding to methylated histone tails | AlphaScreen HP1-beta / biotin-H3K9me3 peptide binding | actives 0.56% (n = 390,000) | Potency, µM (top dose mostly 114 µM), for the others: at the top dose activity change, negative = inhibition, hits mostly inhibitors | P83916; further: nearly all actives have a fitted effect of over 70% in size
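AlphaScreen: HP1-beta (50 nM) preformed 30 min with biotin-H3(1-18)K9me3 peptide (50 nM) in PBS pH 7.4, 0.01% Tween-20. Compound added for 30 min at RT, then streptavidin donor/nickel chelate acceptor beads (10 ug/mL) for 30 min.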
JMJD2A Tudor = inhibitors of human JMJD2A Tudor domain | AID 504339 | O75164 | AlphaScreen JMJD2A-Tudor / H3K4me3 peptide binding | actives 4.4% (n = 390,000) | Potency, µM (doses to about 114 µM), inactives show at the highest dose activity change, negative = inhibition, actives largely listed as inhibitors; further: on the % scale 0 is the no-effect control and ±100 the full control effect; nearly all actives have a fitted effect of over 50% in size
BAZ2B block = blocks human BAZ2B; AlphaScreen BAZ2B-H3K14Ac peptide displacement; Potency, µM (highest dose often 114 µM), for the others: at the top dose activity change, negative = inhibition, most hits filed as inhibitors; actives 4.4% (n = 360,000); AID 504333; further: on the % scale 0 is the no-effect control and ±100 the full control effect; nearly all actives have a fitted effect of over 60% in size
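AlphaScreen luminescence quantifies BAZ2B engagement of H3K14Ac peptide; the protein and biotinylated peptide are both at 50 nM final, buffer PBS pH 7.4 with 0.01% Tween-20, all steps at room temperature.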
VDR inhibitor = vitamin D3 receptor (human) inhibition; actives 0.93% (n = 400,000); Potency, µM, inactives show max response, negative = inhibition, most hits filed as inhibitors; VDR-SRC2-3 peptide fluorescence polarization, 2 h; P11473; further: on the % scale 0 is the no-effect control and ±100 the full control effect
Target sequence (P11473 whole entry, looked up): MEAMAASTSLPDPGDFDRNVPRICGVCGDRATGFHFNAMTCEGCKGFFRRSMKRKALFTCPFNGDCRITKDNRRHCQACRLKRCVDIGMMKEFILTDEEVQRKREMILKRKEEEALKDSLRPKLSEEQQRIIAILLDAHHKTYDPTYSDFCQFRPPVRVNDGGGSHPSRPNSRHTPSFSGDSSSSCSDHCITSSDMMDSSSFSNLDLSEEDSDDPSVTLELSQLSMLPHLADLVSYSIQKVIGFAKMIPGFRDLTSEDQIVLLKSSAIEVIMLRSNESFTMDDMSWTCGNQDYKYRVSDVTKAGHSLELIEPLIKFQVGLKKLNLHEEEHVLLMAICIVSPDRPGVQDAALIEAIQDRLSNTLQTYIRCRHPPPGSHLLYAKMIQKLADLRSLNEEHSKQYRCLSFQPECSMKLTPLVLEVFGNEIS
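After 23 nl compound addition and a short centrifugation, plates sat for 2 hours at ambient temperature; polarization of fluorescence then indicated loss of VDR binding to peptide SRC2-3.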
PLK1 PBD block = PLK1 (human) polo-box domain binding inhibition | P53350 | Plk1 PBD binding of FITC phosphopeptide, fluorescence polarization | Potency, µM, for inactives: max response, negative = inhibition, most hits filed as inhibitors | actives 2.8% (n = 360,000) | AID 720504; further: series mostly up to about 57 µM; on the % scale 0 is the no-effect control and ±100 the full control effect; nearly all actives have a fitted effect of over 65% in size
The depositor's hits bear a star; ? = inconclusive; · = no result given; [ ] = another dose, or the depositor's remark. Rows were chosen to be rich in hits. Some 11% of all compounds tested hit in one or more screens of this group. The call rests on the fitted dose curve; in most records, active means well fitted curve in the direction sought with a large enough effect; inconclusive means small, poorly fitted or top-dose-only effect, or another doubt; inactive means no such curve, though single readings can be large; an effect the other way counts as inactive or inconclusive. Potency means the concentration at half of the fitted maximal effect.

SMILES | G9a block | HP1b chromo inh | JMJD2A Tudor | BAZ2B block | VDR inhibitor | PLK1 PBD block
Cc1ccc(NC(=O)CS(=O)c2ccccc2N)c(C)c1 (stereo not drawn) | 40µM* | 5% | -10% | -17% | -5% | -11%
CSc1ccccc1NC(=O)Nc1cccc(Cl)c1Cl | 0%[59 µM] | 30% | -13% | 7% | -16% | -10%
O=C(NCCCN1CCOCC1)c1cccc(S(=O)(=O)N2CCN(c3ccccc3)CC2)c1 | -40% | 8% | -19% | 4% | -13% | -6%
N#Cc1c(-c2ccccc2)[nH]c(=O)[nH]c1=O | -8% | 29% | -7% | 6% | -7% | -5%
Cc1nc2ccccc2c(=O)n1/N=C/c1ccc(N(C)C)cc1 | 26%[59 µM] | 10% | -16% | 4% | -12% | -3%
Cc1ccc(CNC(=O)c2ccc(F)c(S(=O)(=O)N3CCOCC3)c2)cc1 | -14% | 8% | -5% | 8% | -11% | -12%
CCCCc1ccc(NC(=O)c2cc3c(=O)n4ccccc4nc3n2C)cc1 | -22%[59 µM] | 42% | -7% | 6% | 5% | ·
CCCCn1nnnc1C(c1ccccc1)N1CCN(c2ccc(C)cc2)CC1 (stereo not drawn) | · | · | · | · | · | 2%
Cc1ccc(C)c2[nH]c(=O)c(CCNC(=O)c3ccc(Br)o3)cc12 | · | 39% | -19% | · | 2% | -4%
O=C(NCCSc1ncc(-c2ccc(F)cc2)[nH]1)c1ccco1 | 50µM* | 19% | -8% | -9% | 6% | -9%
COc1ccc(NC(=O)c2ccc(COc3ccccc3)o2)cc1 | -4%[59 µM] | ? | ? | -28% | ? | 11µM*
COc1cc(C(=O)N(Cc2ccccn2)CC2CCCO2)cc(OC)c1OC (stereo not drawn) | -39%[12.7 µM] | -17% | 18µM* | 56µM* | -8% | -7%
CCOc1cc(N2CCOCC2)c(OCC)cc1NC(=O)COC(=O)CCOc1ccc(C(C)(C)C)cc1 | 4%[0.501 µM] | ? | 20µM* | 35µM* | -17% | -6%
NC(=O)C(=CNc1nc(-c2ccc(Cl)c(Cl)c2)cs1)C(N)=O | · | · | · | 45µM* | · | ·
Cc1nc2scc(C)n2c(=O)c1S(=O)(=O)Nc1ccc(N2CCOCC2)c(Cl)c1 | 7%[59 µM] | -15% | ? | -25% | -24% | 27µM*
COc1cccc(CNS(=O)(=O)c2ccc3c(c2)oc(=O)n3C)c1 | · | 2% | -1% | -24% | -6% | -6%
O=C1CC(Sc2ncccn2)C(=O)N1c1ccccc1 (stereo not drawn) | ? | 63% | -1% | -6% | 14% | -3%
O=C(CSc1ncnc2ccccc12)N1CCNC1=O | · | 40% | -6% | · | 3% | -14%
COc1ccc(-n2cc(-c3ccc4c(c3)OCO4)n(CC(=O)Nc3cccc(C)c3C)c2=O)c(OC)c1 | 5µM* | -20% | ? | ? | -13% | ·
O=C(CCS(=O)(=O)c1ccccc1)Nc1ccc(N2CCOCC2)cc1 | 56µM* | 7% | -26% | -26% | 5% | -17%
CN1C(=O)C(=O)/C(=C(/O)c2ccccc2)C1c1ccccc1 (stereo not drawn) | ? | 21% | -22% | -4% | 1% | -5%
CC(=O)c1c(C)nc(-c2ccc(Cl)cc2)nc1N | -46% | 24% | -17% | 79µM* | -12% | -18%
COc1ccccc1C1c2[nH]c3ccccc3c2CCN1Cc1cnc(C)s1 (stereo not drawn) | -12% | 21% | -1%[11.4 µM] | -10% | 9% | 3%
Cc1ccsc1CN1CCC(C(=O)NCc2ccccc2Cl)CC1 | 10µM* | ? | 7.9µM* | -8% | -12% | -3%
O=C1C(NS(=O)(=O)c2cccs2)=C(N2CCN(Cc3ccccc3)CC2)C(=O)c2ccccc21 | 13µM* | 16µM* | 14µM* | 13µM* | -4% | -10%
SMILES | G9a block | HP1b chromo inh | JMJD2A Tudor | BAZ2B block | VDR inhibitor | PLK1 PBD block
Nc1nc(N)c(N=Nc2ccc(C(=O)O)cc2)c(N)n1 | ? | 32% | -6% | -19% | 3% | -4%
Cc1ccnc2ccc(SC(F)(F)F)cc12 | -16% | 33% | -10% | -36% | -18% | -10%
CC(=O)OC1=C(C#N)Cn2ccc3cccc1c32 | 11µM* | · | · | -12% | · | ·
O=C(NCCO)c1ccc2nc(-c3ccco3)c(-c3ccco3)nc2c1 | 1.4µM* | 45µM* | 22µM* | ? | 35µM* | 17µM*
O=C(NC(NC(=S)Nc1ccccc1C(=O)O)C(Cl)(Cl)Cl)c1ccccc1 (stereo not drawn) | 25µM* | ? | 50µM* | ? | 79µM* | 6µM*
COc1ccc(-n2c(SCC(=O)Nc3nccs3)nnc2-c2ccccc2)cc1 | 2% | 6% | ? | -1% | -11% | 27µM*
Cc1c(-c2ccc(Cl)cc2)[n+](=O)c(-c2ccccc2)cn1[O-] | 0% | 43% | 5% | -12% | 3% | 2%
COc1ccc(CC(=O)Nc2ccc(S(=O)(=O)N(C)C3CCN(C)CC3)cc2)cc1 | 3%[12.7 µM] | 54% | -7% | 8% | 8% | 5%
CC1CCc2c(sc(NC(=O)CSc3ncn[nH]3)c2C#N)C1 (stereo not drawn) | 12%[59 µM] | 45% | -8% | -7% | -26% | 3%
O=C1N=C(N2CCN(c3ccccc3)CC2)S/C1=C\c1cn[nH]c1-c1ccccc1 | -14%[59 µM] | 1% | -23% | -3% | 2% | -12%
CC1(c2nnnn2-c2ccc3c(c2)OCCO3)CCC(=O)N1Cc1cccnc1 (stereo not drawn) | · | · | · | · | · | -6%
O=C(NN=C1CCCC1)c1cc(O)cc(O)c1 | · | ? | ? | 79µM* | -11% | -7%
Cc1ccc(NC(=O)Cc2ccccc2)c(C)c1 | -2%[59 µM] | · | · | -3% | · | ·
CCOC(=O)c1sc(NC(=O)/C=C/c2cnn(CC)c2C)c(C(=O)OCC)c1C | ? | -13% | -12% | 6% | ? | 13µM*
CCCCNC(=S)NCCCc1cnc[nH]1 | · | · | -18% | · | · | ·
O=c1c2ccccc2nnn1CSc1nnc(-c2cccnc2)n1-c1ccccc1F | 50µM* | 7% | -16% | 0% | -16% | -4%
Cc1ccc(C(=O)O)cc1NC(=S)NC(=O)Cc1ccccc1 | -7% | 33% | 4% | 3% | 15% | -9%
Oc1ccc(-c2nccc(-c3ccccn3)n2)cc1 | -30% | 40% | -2% | -14% | -11% | 8%
